Assay [1] in a line: qHTS of pediatric cancer cell lines to identify multiple opportunities for drug repurposing: Primary screen for TC32 cells (AID 1347089). Note: nearly all actives have a fitted effect of over 60% in size. Note: potency is the fitted concentration of half-maximal effect. An outline of the steps: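 Luminescent ATP read-out (CellTiter-Glo) of metabolically active TC32 cells after 48 h exposure. Concentration-response curves came from 11-point (MIPE, 0.78 nM–46 µM) or 8-point (NPC, 0.59 nM–46 µM) primary titrations; follow-up used 11 points.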
Background: In qHTS, concentration-response curves come from the screen itself.

Assay [2] is described as follows: qHTS of pediatric cancer cell lines to identify multiple opportunities for drug repurposing: Primary screen for SJ-GBM2 cells (AID 1347091). Note: potency is the fitted concentration of half-maximal effect. The essentials:
(§1)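 Eight- or eleven-point concentration series, 48 h treatment at 37 degrees C in growth media; readout CellTiter-Glo luminescence. Potency and efficacy were taken from the concentration-response curves.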

Assay [3] is described as follows: qHTS of pediatric cancer cell lines to identify multiple opportunities for drug repurposing: Primary screen for DAOY cells (AID 1347090). Note: series mostly up to about 46 µM; nearly all actives have a fitted effect of over 55% in size. The essentials:
as §1

Assay [4] deals with Parathyroid hormone/parathyroid hormone-related peptide receptor (Homo sapiens) (UniProt Q03431). Put plainly: qHTS for PTHR1 Agonists: Optimization Screen against the NCGC LOPAC library (AID 1347079).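 Note: GloSensor cAMP luminescence in HEK-293 GP2 cells expressing human PTHR1 with IBMX.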 The essentials: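 HEK-293 GP2 cells, PTHR1 + GloSensor cAMP; 3000 cells/well, o/n. Luciferin + IBMX 0.5mM each (stock), 1 hr 37C. Cpd titration, 1 hr 37C. Lum after 15 min RT. Ctrl M-PTH(1-15) top 10uM.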

The nature of assay [5]: qHTS of pediatric cancer cell lines to identify multiple opportunities for drug repurposing: Primary screen for A673 cells (AID 1347092). Note: nearly all actives have a fitted effect of over 45% in size. Note: potency is the fitted concentration of half-maximal effect. An outline of the steps:
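Cell viability of A673 measured by CellTiter-Glo ATP luminescence after 48 hours compound exposure. Dilution series spanned 0.78 nM to 46 µM (MIPE, 11-point) or 0.59 nM to 46 µM (NPC, 8-point); bortezomib 2.3 uM positive control.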

Assay [6] can be described thus: qHTS of pediatric cancer cell lines to identify multiple opportunities for drug repurposing: Primary screen for SK-N-MC cells (AID 1347093). Note: potency is the fitted concentration of half-maximal effect. An outline of the steps: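 Metabolically active cells were quantified by ATP-dependent luminescence (CellTiter-Glo, 15 min at room temperature) following 48 h treatment. Cells had been plated at 500-1,000 per well and settled for 5 h beforehand.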

Assay [7] in a line: NS1 protein of Zika virus - qHTS assay to identify small molecule inhibitors in human HEK 293 cells (AID 1347053). Note: nearly all actives have a fitted effect of over 55% in size. Note: potency is the fitted concentration of half-maximal effect. An outline of the steps: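 Compound-treated (1 h pre-infection) HEK 293 cells infected with ZIKV MR766, MOI = 0.5; after 24 h at 37 C, NS1 read by TR-FRET; data normalized to uninfected and infected controls.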

SMILES strings stand for the structures. Records with an inconclusive call do not appear. Calls of active or inactive are those of the source. Calls come from the whole dose curve; as a rule, active = well fitted curve in the direction sought with a large enough effect; inconclusive = small, poorly fitted or top-dose-only effect, or another doubt; inactive = no such curve, though single readings can be large; an effect the other way counts as inactive or inconclusive.

Chain of Parathyroid hormone/parathyroid hormone-related peptide receptor (Homo sapiens) (Q03431 whole entry, looked up): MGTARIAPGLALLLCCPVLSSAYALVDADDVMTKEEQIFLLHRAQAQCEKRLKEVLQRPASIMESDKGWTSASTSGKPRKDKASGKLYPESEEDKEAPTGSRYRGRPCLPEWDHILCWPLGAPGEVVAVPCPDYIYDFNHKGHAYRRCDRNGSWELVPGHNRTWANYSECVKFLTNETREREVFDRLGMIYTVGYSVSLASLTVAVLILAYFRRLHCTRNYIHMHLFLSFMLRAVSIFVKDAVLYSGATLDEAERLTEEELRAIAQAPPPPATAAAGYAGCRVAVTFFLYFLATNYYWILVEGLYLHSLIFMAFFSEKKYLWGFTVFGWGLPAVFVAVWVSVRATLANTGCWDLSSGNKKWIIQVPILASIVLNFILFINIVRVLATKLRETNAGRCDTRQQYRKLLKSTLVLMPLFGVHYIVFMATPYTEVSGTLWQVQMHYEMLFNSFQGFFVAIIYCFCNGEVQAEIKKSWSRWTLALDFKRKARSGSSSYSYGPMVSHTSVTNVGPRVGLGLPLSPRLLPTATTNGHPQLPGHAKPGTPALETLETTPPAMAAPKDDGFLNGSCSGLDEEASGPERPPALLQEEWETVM

As to `COC(=O)N[C@H](C(=O)N1CCC[C@@H]1c1ncc(-c2ccc(-c3ccc(-c4cnc([C@@H]5CCCN5C(=O)[C@@H](NC(=O)OC)C(C)C)[nH]4)cc3)cc2)[nH]1)C(C)C`, the Potency result in assay [1] was “inactive”. In addition, the Potency in assay [2] was 23.5 µM (active).

As to `Cc1ccc([C@@H]2O[C@H](CO)[C@@H](O)[C@H](O)[C@@H]2O)cc1Cc1ccc(-c2ccc(F)cc2)s1`, the Potency entry in assay [1] and in assay [3] was “inactive” throughout.

Regarding `CC(C)OC(=O)C(C)(C)Oc1ccc(C(=O)c2ccc(Cl)cc2)cc1`, the result in assay [4] was inactive. Also, the Potency result in assay [1] and in assay [5] was “inactive” throughout. Moreover, in assay [6], the Potency was 20.9 µM (active).

On to `CON=C(C(=O)N[C@@H]1C(=O)N2C(C(=O)OCOC(=O)C(C)(C)C)=C(C=Cc3scnc3C)CS[C@H]12)c1csc(N)n1`, for which the Potency result in assay [7] and in assay [2] was “inactive” each time. Further, in assay [6], the Potency is 18.7 µM (active).

`CC(C)(C)NC(=O)Nc1cccc(Nc2ncc(F)c(NC(C)(C)CO)n2)c1`: in assay [7], the Potency entry was “inactive”. Moreover, the values for the Potency in assay [5] and in assay [6] were 18.7 µM (active) and 3.32 µM (active), respectively.

Consider `CC1(C)Cc2c(sc(NC(=S)NC(=O)c3ccccc3)c2C(=O)O)CO1`, for which the Potency result in assay [7] and in assay [2] was “inactive” throughout. For the same compound, the Potency in assay [6] is 1.66 µM (active).

In the case of `CC(=O)N(C)C1(c2ccccc2)CCN(CCC[C@]2(c3ccc(Cl)c(Cl)c3)CCCN(C(=O)c3ccccc3)C2)CC1`, the Potency was 26.4 µM (active) in assay [7] and 20.9 µM (active) in assay [6].

In the case of `CO[C@H]1C[C@@H]2CC[C@@H](C)[C@@](O)(O2)C(=O)C(=O)N2CCCC[C@@H]2C(=O)O[C@H]([C@H](C)C[C@@H]2CC[C@H](OCCO)[C@H](OC)C2)CC(=O)[C@H](C)C=C(C)[C@@H](O)[C@@H](OC)C(=O)[C@H](C)C[C@H](C)C=CC=CC=C1C`, the Potency in assay [1] is 3.3 µM (active); in assay [5], 11.8 µM (active).

The values above are taken from PubChem BioAssay (NCATS).
